Bioassay records deposited in PubChem BioAssay by National Center for Advancing Translational Sciences (NCATS).
AmpC no deterg – blocks E. coli AmpC beta-lactamase in detergent-free assay; P00811; AmpC nitrocefin hydrolysis, absorbance 480 nm, 0.0001% Triton; Potency, µM (doses to about 57.1 µM), inactives show at the highest dose activity change, negative = inhibition, actives largely listed as inhibitors; 330,000 compounds, 0.52% hits; AID 485341;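 further: plate controls were no compound for no effect and no enzyme for full effect; nearly all actives have a fitted effect of over 20% in size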
Target sequence (P00811 whole entry, looked up): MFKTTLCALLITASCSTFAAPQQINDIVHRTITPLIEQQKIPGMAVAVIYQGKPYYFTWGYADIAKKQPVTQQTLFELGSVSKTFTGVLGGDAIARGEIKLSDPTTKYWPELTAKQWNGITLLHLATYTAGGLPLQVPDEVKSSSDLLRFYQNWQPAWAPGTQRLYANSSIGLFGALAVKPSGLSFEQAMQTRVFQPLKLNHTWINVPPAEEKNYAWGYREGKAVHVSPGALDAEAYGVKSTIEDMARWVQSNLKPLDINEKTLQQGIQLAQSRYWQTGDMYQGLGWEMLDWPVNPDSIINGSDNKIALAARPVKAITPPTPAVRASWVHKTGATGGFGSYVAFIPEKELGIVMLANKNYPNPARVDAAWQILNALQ
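AmpC (5.3 nM in the dispensed reagent) in 20 mM phosphate pH 7.0 with 0.01% (detergent screen) or 0.0001% Triton X-100 was preincubated with compounds for 15 min at room temperature. Nitrocefin was then added from an 800 uM solution, and hydrolysis was followed at 480 nm.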
VACV Venus inh – vaccinia inhibition (Venus reporter). AID 720580. Potency, µM (titrated, usually from 36.5 µM), for inactives: top-dose activity change, negative = inhibition, usual class: inhibitors. Vaccinia virus Venus reporter expression, fluorescence. 330,000 compounds, 0.46% hits; calls by dose curve; tested in A549 cells; further: on the % scale 0 is the no-effect control and ±100 the full control effect; nearly all actives have a fitted effect of over 30% in size
AmpC detergent – AmpC beta-lactamase inhibition with detergent present | P00811 | AmpC hydrolysis of nitrocefin, absorbance 480 nm, 0.01% Triton | Potency, µM (series often up to 114 µM), without a hit: at the highest dose activity change, negative = inhibition, actives largely listed as inhibitors | 370,000 compounds, 0.041% hits | AID 485294;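 further: 0% = no-compound wells and -100% = no-enzyme wells; nearly all actives have a fitted effect of over 25% in size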
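AmpC (5.3 nM in the dispensed reagent) in 20 mM phosphate pH 7.0 with 0.01% (detergent screen) or 0.0001% Triton X-100 was preincubated with compounds for 15 min at room temperature. Nitrocefin was then added from an 800 uM solution, and hydrolysis was followed at 480 nm.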
Vaccinia mCherry – vaccinia inhibition (mCherry reporter). Potency, µM (top dose mostly 36.5 µM), without a hit: at the top dose activity change, negative = inhibition, actives largely listed as inhibitors. Vaccinia virus mCherry reporter infection, fluorescence. 310,000 compounds, 0.63% hits. AID 720579; calls by dose curve; tested in A549 cells; further: on the % scale 0 is the no-effect control and ±100 the full control effect; nearly all actives have a fitted effect of over 35% in size
SARS PLP yeast – blocks SARS-CoV papain-like protease in a yeast assay; S. cerevisiae expressing SARS-CoV PLpro, growth rescue; 330,000 compounds, 0.19% hits; AID 485353; Potency, µM (titrated, usually from 32.9 µM), without a hit: at the top dose activity, positive = growth rescue, hits mostly activators; calls by dose curve; further: 0% is about no effect; nearly all actives have a fitted effect of over 55% in size
Active calls of the source: *; i = inactive; u = inconclusive; x = no result shown; ! = a repeat was not active. Sampled rows, rich in hits. Any-hit rate of the full collection: about 1.3%. Unless noted, the call rests on the fitted dose curve; in most records, active means well fitted curve in the direction sought with a large enough effect; inconclusive means small, poorly fitted or top-dose-only effect, or another doubt; inactive means no such curve, though single readings can be large; an effect the other way counts as inactive or inconclusive. Potency means the concentration at half of the fitted maximal effect.

SMILES	AmpC no deterg	VACV Venus inh	AmpC detergent	Vaccinia mCherry	SARS PLP yeast
CCCCCC(=O)N1C[C@H](n2cc(-c3ccc(F)cc3)nn2)[C@@H](O)C[C@@H]1c1ccc(OC)cc1	x	-14%	x	1%	x
C/C(=N\NC(=O)c1c[nH]c2ccccc12)c1ccco1	-32%	0%	0%	-12%	11%
COC(=O)c1ccc([C@H]2CC(=O)O2)cc1	-4%	u	u	11µM*	0%
CO[C@H]1[C@H](NC(=O)c2ccsc2)c2ccccc2C12CCN(Cc1cnn(C)c1C)CC2	x	-7%	x	-13%	x
O=C(N[C@H]1C/C=C\C[C@@H](CC(=O)N(CCO)Cc2ccccc2)C(=O)NC[C@H](c2ccccc2)OC1=O)OCC1c2ccccc2-c2ccccc21	170%	u	x	10µM*	2%
Cc1cc(Cl)n2nc(C)c(-c3ccc(Cl)cc3)c2n1	16%	14µM*	-4%	u	-5%
O=C(Cc1coc2cc3c(cc12)CCC3)OCc1cc(=O)n2c(n1)sc1ccccc12	32µM*	x	-1%	x	-4%
O=C(CSc1nc(C2CC2)nc2ccccc12)N1c2ccccc2Sc2ccccc21	0.32µM*	x	-2%	x	-1%
COC(=O)c1cccc(C(=O)N2CCc3c(cnc(C)c3CNC(=O)/C=C/c3cccs3)C2)c1	x	-10%	x	-15%	x
O=c1c2ccccc2nc(COc2ccccc2)n1/N=C/c1ccc(O)c(O)c1	3.5µM*	x	9%	x	-1%
Oc1ccc(/C=N/n2cc(-c3ccccc3)[nH]c2=S)cc1	32µM*	x	u	x	0%
CC(C)c1c(C(=O)NCC2(N3CCCCC3)CCCC2)cnn1-c1nccc(-c2ccco2)n1	x	-11%	x	-15%	x
COc1ccc(CCNC(=O)CN(C)S(=O)(=O)c2ccc3c(c2)CCC(=O)N3)cc1OC	6%	-9%	5%	i	2%
CS(=O)(=O)c1nc(-c2ccccc2)cc(C(F)(F)F)n1	-13%	u	u	14µM*	-95%
COc1cccc(OC(=O)CSc2nnc(-c3ccccc3OC)o2)c1	x	-9%	-2%	-12%	x
NC(=NCCCCCCN=C(N)/N=C(\N)Nc1ccc(Cl)cc1)/N=C(\N)Nc1ccc(Cl)cc1	17%	10µM*!	u	u	-37%
CCOc1ccccc1NC(=O)c1cc(CC(C)C)oc1C	0.32µM*	x	4%	x	-17%
Cc1ccc(C(=O)N2CCN(c3cc4c(cc3[N+](=O)[O-])n(C)c(=O)n4C)CC2)cc1	1%	-11%	-10%	-2%	8.9µM*
Cc1c(C(=O)N(CCO)C(C)C)cnn1-c1ncc2c(n1)-c1ccccc1CCC2	x	-8%	x	-1%	x
COc1ccc(NS(=O)(=O)c2c(F)cc(F)c(Cl)c2F)cc1S(=O)(=O)N1CCCCC1	-19%	5.6µM*	3%	3.5µM*	1%
O=c1c2cn[nH]c2nc(SCc2ccccc2F)n1-c1ccc(Br)cc1	11µM*	-2%	u	-9%	-18%
O=C(Nc1ccc([N+](=O)[O-])cc1)Nc1ccc(OC(F)F)c(Cl)c1	-19%	8.9µM*	-10%	u	-123%
OC1CCN(Cc2ccc3c(c2)CN(C/C=C/c2ccco2)CCO3)CC1	x	-1%	x	-1%	x
CCN1CCN(Cc2ccc(NC(=O)c3ccc(C)c(NC(=O)c4cccc(-c5cn[nH]c(=O)c5)c4)c3)cc2C(F)(F)F)CC1	172%	7.1µM*	u	u	-6%
CCOc1ccc(NC(=O)c2c(NC(=O)c3ccncc3)sc3c2CCC(C(C)(C)C)C3)cc1 (configuration not stated)	x	-3%	8%	-25%	x
SMILES	AmpC no deterg	VACV Venus inh	AmpC detergent	Vaccinia mCherry	SARS PLP yeast
O=S(=O)(N1CCN(c2nc(-c3cccs3)nc3ccccc23)CC1)C(F)(F)F	x	-19%	x	-3%	x
O=C(CN1CCCCC1CO)c1ccc(OC(F)F)cc1 (configuration not stated)	46%	x	0%	x	-6%
O=C(CN1c2ccccc2Sc2ccccc21)NNC(=S)Nc1ccc(Cl)cc1	-48%	-23%	18%	-28%	8%
CCOc1cc(/C=C2\SC(=N)N(c3nccs3)C2=O)ccc1OCCN1CCOCC1	227%	u	u	11µM*	-7%
Cc1cccc(-c2nc(CCNC(=O)COc3ccccc3)cs2)c1	x	-7%	3%	-8%	x
COc1ccccc1-c1ccnc(-n2ncc(C(=O)NC(c3cccnc3)C(F)(F)F)c2C)n1 (configuration not stated)	x	-27%	x	u	x
NC(=O)c1ccc[n+]([C@@H]2OC(COP(=O)([O-])OP(=O)(O)OCC3OC(n4cnc5c(N)ncnc54)C(OP(=O)(O)O)C3O)C(O)C2O)c1 (some centres not stated)	x	8%	x	-5%	x
Cc1nc(NC(=O)c2ccccc2)sc1-c1csc(Nc2cccc(F)c2)n1	16µM*	x	-8%	x	-8%
CC(C)C[C@@H](CN1CCCC1CN1C(=S)NC[C@@H]1Cc1ccc(O)cc1)N1C[C@H](Cc2ccc(O)cc2)N(CC2CCCCC2)C1=S (some centres not stated)	x	10µM*	x	u	x
COc1ccc(C(=O)NCC(c2cccs2)S(=O)(=O)c2ccc(F)c(C)c2)cc1 (configuration not stated)	x	-4%	2%	3%	x
O=C(c1ccccc1)c1ccc2nc(-c3ccco3)c(-c3ccco3)nc2c1	25µM*	-5%	4%	i	-2%
CCN1CCN(CCCNC(=O)c2ccc3c(c2)NC(=O)c2ccccc2S3)CC1	4µM*	-4%	1%	-9%	-2%
CN(C)CCNC(=O)c1ccccc1	-11%	x	-13%	x	1%
NC(=S)N=Nc1c(O)n(CCCl)c2ccc(Cl)cc12	-40%	u	-14%	2.2µM*	0%
Cc1cccc2c1-c1sc(C(=O)Nc3cccnc3)cc1CO2	-11%	x	u	x	1%
Fc1ccc(N2CCN(Cc3ccc4c(c3)CN(Cc3cccn3-c3ncccn3)CCO4)CC2)cc1	x	-9%	x	-22%	x
Cc1ccc(Cl)cc1Nc1nc(-c2sc(NC(=O)c3ccccc3)nc2C)cs1	-43%	x	-9%	x	3%
Clc1cccc(N2CCN(Cc3nc(-c4ccccc4)no3)CC2)c1	10µM*	x	u	x	-20%
Cc1ccccc1OCC(O)Cn1c(=N)n(Cc2ccccc2)c2ccccc21 (configuration not stated)	25%	11µM*	4%	10µM*	0%
CCC(NC(=O)Nc1nnc(C(F)(F)F)s1)(C(F)(F)F)C(F)(F)F	-28%	2µM*	-2%	3.5µM*	-39%
CN(N=O)c1ccc(/C=C/c2ccnc3ccccc23)cc1	x	-22%	x	-24%	x
Cc1ccc(-c2cc(-c3ccc(C)cc3)[n+](-c3ccccc3)c(-c3ccc(C)cc3)c2)cc1	50%	3.5µM*	1%	u	-2%
